Test [1] addresses RAC-alpha serine/threonine-protein kinase (Homo sapiens) (UniProt P31749). To be noted: at 0.1 µM.
For test [2] the target is unchanged. To be noted: at 1 µM.
Test [3] has as its target RAC-beta serine/threonine-protein kinase (Homo sapiens) (UniProt P31751). To be noted: at 0.1 µM.
Test [4] has the same target. To be noted: at 1 µM.
The target in test [5] is RAC-gamma serine/threonine-protein kinase (Homo sapiens) (UniProt Q9Y243). The following applies: at 0.1 µM.
For test [6] the target is unchanged. To be noted: at 1 µM.
Test [7] has as its target G protein-coupled receptor kinase 6 (Homo sapiens) (UniProt P43250). The following applies: at 0.1 µM.
For test [8] the target is unchanged. The following applies: at 1 µM.
Test [9] addresses T1, Rhodopsin kinase GRK7 (Homo sapiens) (UniProt Q8WTQ7).
T1 sequence (whole entry): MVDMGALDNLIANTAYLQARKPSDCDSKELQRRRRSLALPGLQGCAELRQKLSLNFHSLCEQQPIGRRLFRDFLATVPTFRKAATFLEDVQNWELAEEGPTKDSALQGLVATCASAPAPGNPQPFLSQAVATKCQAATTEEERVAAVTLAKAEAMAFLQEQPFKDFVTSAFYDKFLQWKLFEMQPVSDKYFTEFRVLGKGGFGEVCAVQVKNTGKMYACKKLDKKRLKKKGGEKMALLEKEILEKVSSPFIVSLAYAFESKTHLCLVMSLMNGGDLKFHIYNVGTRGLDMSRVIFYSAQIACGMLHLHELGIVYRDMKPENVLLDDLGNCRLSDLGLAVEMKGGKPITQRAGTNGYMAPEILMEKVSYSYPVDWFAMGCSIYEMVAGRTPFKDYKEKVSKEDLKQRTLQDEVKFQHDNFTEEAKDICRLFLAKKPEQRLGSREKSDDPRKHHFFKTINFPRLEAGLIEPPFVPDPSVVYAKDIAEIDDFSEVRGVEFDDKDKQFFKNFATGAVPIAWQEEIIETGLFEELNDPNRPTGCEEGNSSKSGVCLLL
To be noted: at 0.1 µM.

Test [10] concerns the target T1, Rhodopsin kinase GRK7 (Homo sapiens). To be noted: at 1 µM.
In test [11] the target is Serine/threonine-protein kinase MRCK alpha (Homo sapiens) (UniProt Q5VT25). To be noted: at 0.1 µM.
Test [12] shares this target. To be noted: at 1 µM.
The target in test [13] is Serine/threonine-protein kinase MRCK beta (Homo sapiens) (UniProt Q9Y5S2). The following applies: at 0.1 µM.
Test [14] has the same target. The following applies: at 1 µM.
Test [15] addresses Ribosomal protein S6 kinase alpha-5 (Homo sapiens) (UniProt O75582). The following applies: at 0.1 µM.
Test [16] has the same target. To be noted: at 1 µM.
Test [17] addresses Ribosomal protein S6 kinase alpha-4 (Homo sapiens) (UniProt O75676). The following applies: at 0.1 µM.
Test [18] shares this target. To be noted: at 1 µM.
Test [19] addresses Ribosomal protein S6 kinase beta-1 (Homo sapiens) (UniProt P23443). To be noted: at 0.1 µM.
The target is the same in test [20]. The following applies: at 1 µM.

SMILES strings stand for the structures.

Serine/threonine-protein kinase MRCK beta (Homo sapiens), sequence (Q9Y5S2 whole entry): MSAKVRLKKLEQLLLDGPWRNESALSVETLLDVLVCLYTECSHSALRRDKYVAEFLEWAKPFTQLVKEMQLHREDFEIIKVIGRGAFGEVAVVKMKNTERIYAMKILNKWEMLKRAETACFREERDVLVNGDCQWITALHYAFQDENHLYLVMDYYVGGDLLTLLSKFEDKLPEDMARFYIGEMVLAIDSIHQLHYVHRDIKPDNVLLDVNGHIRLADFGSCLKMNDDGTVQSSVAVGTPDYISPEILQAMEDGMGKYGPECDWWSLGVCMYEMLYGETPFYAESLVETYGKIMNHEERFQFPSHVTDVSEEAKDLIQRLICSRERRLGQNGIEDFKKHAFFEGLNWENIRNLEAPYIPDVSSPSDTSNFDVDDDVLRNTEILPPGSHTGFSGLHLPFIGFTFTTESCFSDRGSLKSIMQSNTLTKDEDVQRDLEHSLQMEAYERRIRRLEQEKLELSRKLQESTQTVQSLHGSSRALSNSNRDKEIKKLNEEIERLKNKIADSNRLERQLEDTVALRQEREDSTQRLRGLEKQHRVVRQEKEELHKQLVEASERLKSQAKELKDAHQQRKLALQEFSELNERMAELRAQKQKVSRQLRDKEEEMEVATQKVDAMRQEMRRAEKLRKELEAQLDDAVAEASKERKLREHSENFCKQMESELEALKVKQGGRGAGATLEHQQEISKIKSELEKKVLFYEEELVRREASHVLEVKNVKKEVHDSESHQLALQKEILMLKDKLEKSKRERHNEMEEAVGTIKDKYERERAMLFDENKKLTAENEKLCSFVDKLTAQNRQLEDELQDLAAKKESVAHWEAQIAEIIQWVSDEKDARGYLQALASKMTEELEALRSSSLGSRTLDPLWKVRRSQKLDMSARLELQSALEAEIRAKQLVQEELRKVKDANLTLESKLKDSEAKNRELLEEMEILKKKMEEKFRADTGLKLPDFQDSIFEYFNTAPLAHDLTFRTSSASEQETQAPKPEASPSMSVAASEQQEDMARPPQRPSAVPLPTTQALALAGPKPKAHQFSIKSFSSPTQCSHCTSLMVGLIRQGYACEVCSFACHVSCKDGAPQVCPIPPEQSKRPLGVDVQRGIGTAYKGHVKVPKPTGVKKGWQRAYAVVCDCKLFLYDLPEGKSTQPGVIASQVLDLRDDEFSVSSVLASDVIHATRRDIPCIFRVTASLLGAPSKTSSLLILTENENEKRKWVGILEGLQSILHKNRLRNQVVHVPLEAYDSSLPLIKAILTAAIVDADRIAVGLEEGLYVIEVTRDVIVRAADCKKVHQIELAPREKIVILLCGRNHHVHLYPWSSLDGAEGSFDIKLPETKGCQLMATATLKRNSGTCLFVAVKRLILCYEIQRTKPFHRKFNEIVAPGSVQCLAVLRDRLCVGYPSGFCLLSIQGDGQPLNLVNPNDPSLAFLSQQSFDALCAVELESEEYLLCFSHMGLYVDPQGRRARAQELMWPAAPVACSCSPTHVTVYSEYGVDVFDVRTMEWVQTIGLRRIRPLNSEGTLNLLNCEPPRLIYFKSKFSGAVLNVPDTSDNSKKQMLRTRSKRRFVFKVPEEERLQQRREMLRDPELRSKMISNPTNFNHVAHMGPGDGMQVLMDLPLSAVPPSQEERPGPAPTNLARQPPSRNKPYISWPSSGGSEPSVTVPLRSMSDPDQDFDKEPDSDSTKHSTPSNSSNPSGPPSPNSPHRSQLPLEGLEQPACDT
RAC-beta serine/threonine-protein kinase (Homo sapiens), sequence (P31751 whole entry): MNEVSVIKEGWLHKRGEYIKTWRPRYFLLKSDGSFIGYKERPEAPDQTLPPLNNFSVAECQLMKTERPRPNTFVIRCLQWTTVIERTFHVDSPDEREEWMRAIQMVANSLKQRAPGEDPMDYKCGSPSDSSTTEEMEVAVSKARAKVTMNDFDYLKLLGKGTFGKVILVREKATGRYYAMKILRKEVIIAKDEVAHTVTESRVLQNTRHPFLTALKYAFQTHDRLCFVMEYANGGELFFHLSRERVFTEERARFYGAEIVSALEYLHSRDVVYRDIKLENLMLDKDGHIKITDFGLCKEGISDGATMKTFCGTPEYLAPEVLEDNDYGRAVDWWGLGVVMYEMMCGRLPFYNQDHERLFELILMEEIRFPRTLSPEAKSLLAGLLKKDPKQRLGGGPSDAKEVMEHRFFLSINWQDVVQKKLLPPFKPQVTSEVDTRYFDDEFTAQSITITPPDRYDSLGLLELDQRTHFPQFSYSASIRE
Ribosomal protein S6 kinase alpha-5 (Homo sapiens), sequence (O75582 whole entry, looked up): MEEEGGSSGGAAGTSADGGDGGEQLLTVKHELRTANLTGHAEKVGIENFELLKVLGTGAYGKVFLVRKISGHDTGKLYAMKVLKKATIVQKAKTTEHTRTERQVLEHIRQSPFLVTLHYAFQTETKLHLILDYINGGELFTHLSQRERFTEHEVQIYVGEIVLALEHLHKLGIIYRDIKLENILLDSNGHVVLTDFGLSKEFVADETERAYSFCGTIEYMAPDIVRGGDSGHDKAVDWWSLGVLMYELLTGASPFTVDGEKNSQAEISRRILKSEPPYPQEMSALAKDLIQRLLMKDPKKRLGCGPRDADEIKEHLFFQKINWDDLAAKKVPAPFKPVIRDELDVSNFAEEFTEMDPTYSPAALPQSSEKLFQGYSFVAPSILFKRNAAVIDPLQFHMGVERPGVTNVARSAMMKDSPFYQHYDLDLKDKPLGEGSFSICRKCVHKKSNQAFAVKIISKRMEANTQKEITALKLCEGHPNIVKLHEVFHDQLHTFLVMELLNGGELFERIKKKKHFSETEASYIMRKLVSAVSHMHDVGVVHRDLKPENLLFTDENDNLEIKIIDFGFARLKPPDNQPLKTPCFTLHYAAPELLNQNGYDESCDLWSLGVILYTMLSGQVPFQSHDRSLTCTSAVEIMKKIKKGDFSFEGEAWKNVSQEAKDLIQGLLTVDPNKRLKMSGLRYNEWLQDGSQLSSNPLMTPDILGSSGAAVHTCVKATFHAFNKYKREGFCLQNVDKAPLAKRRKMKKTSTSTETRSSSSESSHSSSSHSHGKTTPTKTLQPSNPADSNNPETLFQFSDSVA
RAC-alpha serine/threonine-protein kinase (Homo sapiens), sequence (P31749 whole entry): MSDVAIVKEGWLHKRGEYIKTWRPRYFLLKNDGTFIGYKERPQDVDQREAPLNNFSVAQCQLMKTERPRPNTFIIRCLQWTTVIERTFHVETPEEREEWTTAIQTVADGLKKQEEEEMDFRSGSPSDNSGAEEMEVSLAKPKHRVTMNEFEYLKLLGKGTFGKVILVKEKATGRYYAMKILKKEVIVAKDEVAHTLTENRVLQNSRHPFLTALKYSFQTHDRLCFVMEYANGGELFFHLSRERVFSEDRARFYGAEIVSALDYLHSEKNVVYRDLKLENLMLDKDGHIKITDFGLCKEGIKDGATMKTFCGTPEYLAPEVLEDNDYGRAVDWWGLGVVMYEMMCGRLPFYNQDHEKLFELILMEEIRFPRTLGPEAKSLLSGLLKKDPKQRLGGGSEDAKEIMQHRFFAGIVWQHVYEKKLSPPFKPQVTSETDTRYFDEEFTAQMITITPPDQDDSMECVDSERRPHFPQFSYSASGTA
Ribosomal protein S6 kinase alpha-4 (Homo sapiens), sequence (O75676 whole entry, looked up): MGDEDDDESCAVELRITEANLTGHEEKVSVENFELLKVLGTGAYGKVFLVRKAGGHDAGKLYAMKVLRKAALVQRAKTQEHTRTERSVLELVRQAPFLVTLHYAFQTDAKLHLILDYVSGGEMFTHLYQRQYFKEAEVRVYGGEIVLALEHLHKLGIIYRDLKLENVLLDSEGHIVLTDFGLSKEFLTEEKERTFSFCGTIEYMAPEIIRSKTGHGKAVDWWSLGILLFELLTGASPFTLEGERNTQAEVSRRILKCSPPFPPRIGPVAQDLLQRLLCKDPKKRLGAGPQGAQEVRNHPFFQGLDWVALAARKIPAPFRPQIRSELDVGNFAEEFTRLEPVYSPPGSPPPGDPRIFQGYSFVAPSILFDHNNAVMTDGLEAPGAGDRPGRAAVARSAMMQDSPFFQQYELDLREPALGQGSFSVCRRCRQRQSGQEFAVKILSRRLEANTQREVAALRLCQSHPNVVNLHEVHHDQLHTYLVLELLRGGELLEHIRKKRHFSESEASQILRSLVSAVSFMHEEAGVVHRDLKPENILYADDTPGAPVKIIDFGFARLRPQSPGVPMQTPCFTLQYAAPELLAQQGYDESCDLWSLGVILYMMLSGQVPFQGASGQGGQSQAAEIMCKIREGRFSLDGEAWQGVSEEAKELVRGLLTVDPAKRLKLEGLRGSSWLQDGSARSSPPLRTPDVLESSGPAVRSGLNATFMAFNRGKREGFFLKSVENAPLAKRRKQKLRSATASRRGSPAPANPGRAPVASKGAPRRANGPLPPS
RAC-gamma serine/threonine-protein kinase (Homo sapiens), sequence (Q9Y243 whole entry): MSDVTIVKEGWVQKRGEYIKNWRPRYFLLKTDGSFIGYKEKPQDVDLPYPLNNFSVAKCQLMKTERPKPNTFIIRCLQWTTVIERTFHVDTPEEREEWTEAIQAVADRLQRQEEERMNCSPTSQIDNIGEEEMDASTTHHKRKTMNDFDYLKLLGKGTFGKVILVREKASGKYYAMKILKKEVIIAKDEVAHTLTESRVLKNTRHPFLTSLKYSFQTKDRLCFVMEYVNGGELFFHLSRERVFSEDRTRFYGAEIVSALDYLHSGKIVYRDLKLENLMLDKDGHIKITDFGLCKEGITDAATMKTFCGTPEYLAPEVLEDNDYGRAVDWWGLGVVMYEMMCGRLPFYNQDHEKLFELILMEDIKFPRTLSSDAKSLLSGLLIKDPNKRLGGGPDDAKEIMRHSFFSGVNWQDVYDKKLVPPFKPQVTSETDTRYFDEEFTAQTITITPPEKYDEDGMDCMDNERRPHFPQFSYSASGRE

For orientation: inhibition means the relative decrease from the control value, in per cent. Take `Nc1nccc(C#Cc2cncnc2Nc2ccc(OCc3cccc(F)c3)c(Cl)c2)n1`: the inhibition in test [1] was 1.34%; in test [2], 0.92%; in test [3], 1.52%; in test [4], 1.54%; in test [5], 2.87%; in test [6] it was 1.85%. Moreover, the inhibition is 1.35% in [7]; -4.58% in test [8]; 4.51% in [9]; 1.2% in test [10]; 0.06% in test [11]; -0.95% in test [12]. The inhibition was -0.16% in test [13]; 2.38% in test [14]; 4.15% in [15]; 4.83% in test [16]; 1.39% in [17]; 4.41% in [18]. Further, the inhibition in [19] is 1.09%; in [20], 1.35%.
`O=S(=O)(CCOCc1ccc(-c2ccc3ncnc(Nc4ccc(OCc5cccc(F)c5)c(Cl)c4)c3c2)o1)c1ccccc1`: the inhibition in test [1] was -0.1%; in [2] it was -0.35%; in test [3] it was 0.2%; in [4], 1.21%; in [5], -0.84%; in test [6], 3.06%. Moreover, the inhibition in test [7] was 0.84%; in test [8] it was 0.78%; in test [9], 7.97%; in [10], 4.68%; in [11] it was 0.06%; in test [12] it was -0.21%. The inhibition in test [13] was 0.42%; in test [14] it was 1.18%; in [15], 0.65%; in test [16], 0.85%; in [17], -0.78%; in test [18], 0.33%. Besides, the inhibition was -1.35% in test [19] and -0.16% in test [20].
Turning to `Cc1cc(O)cc(C)c1/C=C/c1cncc(C(=O)N(C)C)c1`, the inhibition in test [1] came out at 0.52%; in test [2] it was 0.6%; in [3], 2.14%; in test [4], 0.78%; in test [5], 1.44%; in [6], 1.3%. Further, the inhibition in [7] is 3.76%; in test [8] it was 0.05%; in test [9], 0%; in test [10], -6.95%; in test [11], 0.02%; in test [12], 0.32%. In addition, the inhibition was determined as 0.83% in test [13]; 1.36% in [14]; 2% in [15]; 4.09% in test [16]; 1.39% in test [17]; 2.46% in [18]. Besides, the inhibition in [19] is 0.39%; in [20], 3.03%.
As to `N#Cc1cccc(Nc2nccc(-c3cnn4ncccc34)n2)c1`, the inhibition amounted to 0.4% in [1]; 1.36% in test [2]; 1.11% in test [3]; 1.66% in test [4]; 3.16% in [5]; 5.1% in test [6]. Also, the inhibition in [7] came out at 2.91%; in [8], 8.01%; in test [9] it was 6.46%; in [10], 21.6%; in test [11] it was 0%; in [12] it was 2.93%. Besides, the inhibition was -1.54% in [13]; 1.01% in [14]; 3.66% in [15]; 8.54% in test [16]; 2.1% in [17]; 8.46% in test [18]. Moreover, the inhibition in test [19] was 0.58%; in test [20], 3.59%.
For `Cc1cc(-c2ccccn2)cc(C)c1/C=C/c1cncc(-c2nn[nH]n2)c1`, the inhibition is 1.14% in [1]; 0.85% in test [2]; 0.53% in [3]; 1.57% in [4]; 2.14% in [5]; 2.17% in test [6]. The inhibition in test [7] came out at 5.67%; in test [8], 1.26%; in test [9] it was 9.3%; in test [10], 7.66%; in test [11], 2.46%; in test [12], 1.25%. The inhibition came to 0.75% in test [13]; 0.41% in test [14]; 3.34% in test [15]; 2.91% in test [16]; 0.46% in test [17]; 1.78% in [18]. Moreover, the inhibition in test [19] stood at 0.44%; in test [20], 1.44%.
On to `NC(=O)c1cccc(Nc2nccc(Nc3cccc(F)c3)n2)c1`, for which the inhibition in test [1] is 0.22%; in test [2], -0.29%; in [3] it was 0.22%; in test [4] it was 0.58%; in [5], 0.47%; in [6], 3.46%. In addition, the inhibition in test [7] amounted to 2.83%; in test [8], 0.77%; in test [9], 4.02%; in test [10], 2.39%; in test [11], 1.84%; in [12], 0.87%. Also, the inhibition in test [13] stood at 0.04%; in test [14], 1.43%; in test [15], 1.48%; in test [16] it was 0.2%; in test [17] it was 0.68%; in test [18], 1.21%. The values for the inhibition in test [19] and in test [20] were 0.38% and 1.99%, respectively.
Turning to `CC(C)c1ccc2c(c1)NC(=O)/C2=N/Nc1ccc(S(N)(=O)=O)cc1`, the inhibition in [1] is -0.05%; in test [2], -0.49%; in [3] it was -0.37%; in test [4], 0.73%; in [5], -0.27%; in test [6], 4.41%. In addition, the inhibition is -0.59% in test [7]; -0.78% in [8]; 2.96% in test [9]; -0.57% in test [10]; 2.04% in [11]; -2.97% in [12]. Besides, the inhibition in test [13] is -0.17%; in test [14], -1.37%; in [15] it was -0.47%; in test [16], -2.62%; in [17], 0.04%; in test [18], -1.31%. Also, the results for the inhibition in test [19] and in test [20] were -0.81% and -1.36%, respectively.
As to `COc1cc2ncn(-c3cc(OCc4ccccc4S(C)(=O)=O)c(C#N)s3)c2cc1OC`, the inhibition in [1] amounted to 1.44%; in [2] it was 1.02%; in [3], 2.07%; in [4], 1.33%; in [5] it was 2.7%; in test [6], 1.68%. The inhibition in test [7] came to 13.8%; in test [8] it was 3.6%; in test [9], 8.51%; in test [10], 40.4%; in test [11], 1.12%; in test [12], 5.41%. Also, the inhibition was 1.99% in test [13]; 4.7% in test [14]; 8.16% in test [15]; 11% in test [16]; 3.93% in [17]; 10% in test [18]. Also, the inhibition came out at 3.14% in test [19] and 5.33% in [20].
Take `CN(C)CCCn1c(-c2nonc2N)nc2cnccc21`: the inhibition in test [1] was determined as 0.01%; in test [2] it was 1.38%; in test [3], 1.85%; in [4] it was 3.82%; in test [5] it was 0.92%; in test [6] it was 1.84%. Moreover, the inhibition was 3.78% in test [7]; 3.55% in [8]; 2.61% in test [9]; 5.07% in test [10]; 1.89% in test [11]; 16.4% in [12]. Further, the inhibition amounted to 4.34% in test [13]; 22.6% in [14]; 8.29% in [15]; 28.7% in test [16]; 3.18% in [17]; 13.9% in test [18]. Moreover, the inhibition in [19] is 2.39%; in test [20], 13.2%.
As for `NS(=O)(=O)c1cccc(Nc2cc(-c3ccc(F)cc3)n[nH]2)c1`, the inhibition was 1.57% in test [1]; 2.41% in [2]; 3.5% in test [3]; 2.66% in [4]; 2.29% in test [5]; 3.03% in [6]. Also, the inhibition in test [7] is 4.03%; in [8], 8.09%; in test [9] it was 2.68%; in test [10] it was 5.14%; in test [11] it was -0.33%; in test [12] it was 4.84%. The inhibition in test [13] was -0.58%; in test [14], 2.02%; in test [15] it was 9.72%; in [16] it was 11.4%; in test [17] it was 3.37%; in [18], 5.59%. The inhibition came to 1.79% in test [19] and 3.12% in [20].
Consider `CN(c1ccc(NC(=O)Nc2ccc(OC(F)(F)F)cc2)cc1)c1ccnc(Nc2cccc(S(N)(=O)=O)c2)n1`, for which the inhibition in test [1] worked out at 0.77%; in [2], 0.88%; in test [3], 0.51%; in [4], 1.22%; in test [5], 0.16%; in test [6] it was 2.79%. The inhibition in test [7] is -5.14%; in test [8], -2.97%; in test [9], 3.47%; in test [10] it was -1.66%; in test [11], -5.74%; in test [12] it was -0.82%. Further, the inhibition in test [13] was -0.58%; in test [14], -2.72%; in [15] it was 0.92%; in test [16], -1.11%; in [17] it was 2%; in [18], 4.78%. Further, the inhibition was -0.25% in [19] and 1.95% in test [20].
As to `CCS(=O)(=O)c1ccc(OC)c(Nc2ncc(-c3cccc(OC)c3)o2)c1`, the inhibition was 0.36% in test [1]; 0.85% in test [2]; 1.41% in test [3]; 0.82% in test [4]; 1.04% in test [5]; -0.57% in [6]. For the same molecule, the inhibition is -1.06% in [7]; -5% in [8]; -0.18% in test [9]; -8.47% in test [10]; -0.07% in test [11]; -0.94% in [12]. In addition, the inhibition in test [13] is -0.48%; in [14], 0.59%; in [15], 3.23%; in test [16] it was 7.32%; in [17], -0.21%; in test [18], 3.76%. The figures for the inhibition in test [19] and in test [20] were 0.98% and 1.18%, respectively.
Turning to `COc1cccc(-n2nc(C)c3c(N/N=C(\C)c4ccncc4)ncnc32)c1`, the inhibition was -0.15% in test [1]; -0.16% in test [2]; -0.34% in test [3]; 0.3% in test [4]; -0.78% in test [5]; 3.59% in [6]. Besides, the inhibition in test [7] is 0.75%; in test [8], 1.13%; in test [9], 3.79%; in [10] it was 0.01%; in test [11], 1.87%; in [12], -2.42%. Further, the inhibition in test [13] is 0.02%; in [14], -0.47%; in [15], 0.18%; in test [16] it was -0.52%; in test [17], 0.44%; in test [18] it was 0.3%. In addition, the inhibition is 0.29% in [19] and -0.38% in [20].

Source of the values: ChEMBL document CHEMBL1961873, “Compounds: GSK PKIS; Assays: Nanosyn kinase panel” (2012).
